In PubChem BioAssay (NCI):
The panel holds about 83,000 compounds, 20% with a hit somewhere; the sample as a whole holds those more often.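 In brief: 96-well plates, 48 h treatment, single concentration, percent growth endpoint.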 A number with no mark means an inactive call. The source made the active and inactive calls. Rule for the calls: active = growth percent below 10; inactive = the rest.

Columns and labels:
Test in all cases: NCI-60 one-dose screen, 48 h (100 = growth as untreated, 0 = no growth, -100 = all killed)
Conditions in all cases: 10 µM unless noted
EKVX NSCLC = tested on: EKVX NSCLC
SN12C renal = tested on: SN12C renal
UO-31 renal = tested on: UO-31 renal
TK-10 renal = tested on: TK-10 renal
ACHN renal = tested on: ACHN renal
CAKI-1 renal = tested on: CAKI-1 renal
A498 renal = tested on: A498 renal
CCRF-CEM leukemia = tested on: CCRF-CEM leukemia
MOLT-4 leukemia = tested on: MOLT-4 leukemia
SR leukemia = tested on: SR leukemia

Row | Compound | growth (EKVX NSCLC) | growth (SN12C renal) | growth (UO-31 renal) | growth (TK-10 renal) | growth (ACHN renal) | growth (CAKI-1 renal) | growth (A498 renal) | growth (CCRF-CEM leukemia) | growth (MOLT-4 leukemia) | growth (SR leukemia)
1 | CC(=O)c1ccc(Nc2nc(NCCO)nc(Nc3ccc(Cl)cc3)n2)cc1 | 80.2% | 95.8% | 81.3% | 108% | 87.8% | 92.1% | 72.9% | 89.4% | 83.9% | 64.7%
2 | COc1cc(/C=C2\CN(C)C/C(=C\c3cc(CN4CCOCC4)c(O)c(OC)c3)C2=O)cc(CN2CCOCC2)c1O | 80.6% | 35% | 76.6% | 91.9% | 47.5% | 82.7% | 81.8% | 32.1% | 30% | 32.6%
3 | COc1ccc(-c2c(-c3ccc(OC)c(O)c3)cnc3ncnn23)cc1 | 98.1% | 105% | 94.1% | 98% | 105% | 95.1% | 91.9% | 102% | 100% | 109%
4 | Cc1ccc2sc3c(NCCCNCCO)nc4ccccc4c3c(=O)c2c1 | 57.3% | 72.8% | 48.6% | 66.9% | 6.81% (active) | 56.7% | 65.8% | 10.8% | -39.3% (active) | 2.94% (active)
5 | CSc1nc2c(c(=O)[nH]1)N=C1c3ccccc3C(=O)C1C(c1ccc(F)cc1)N2 (stereo not given) | 74.8% | 87.7% | 62.8% | 78.2% | 59.1% | 25.8% | 88.2% | 52.5% | 76% | 31.5%
6 | CNCCNc1nc2ccccc2c2c(=O)c3cc(F)ccc3sc12 | 71.9% | 67.2% | 41.3% | 60.2% | 37.3% | 44% | 38.9% | 15.5% | -18.9% (active) | 13.6%
7 | CCC1=C[C@]2(C3CC(=O)N(c4ccccc4)C3=O)CC(C(C)(C)C)C[C@@H]2[C@@H]2C(=O)N(c3ccccc3)C(=O)[C@H]12 (stereo not given in full) | 74.3% | 89.2% | 73.1% | 99.7% | 90.5% | 71.4% | 88% | 86.2% | 80.4% | 80.4%
8 | COc1ccc(N(C)c2nc(N)nc3sc4c(c23)CCCC4)cc1 | 61% | 24.2% | 38.5% | 45.1% | 26.7% | 25.6% | 0.565% (active) | 9.1% (active) | 11.6% | 6.49% (active)
9 | CCOC(=O)c1c2c(c(C)n1Cc1ccc(OC)cc1)-c1oncc1CC2 | 94.3% | 175% | 65.3% | 102% | 91.3% | 70.6% | 91.9% | 93.3% | 85.3% | 85.4%
10 | Nc1nc(-c2ccccc2Br)nn1-c1nc2ccccc2s1 | 92.2% | 100% | 105% | 118% | 98.3% | 97.2% | 101% | 101% | 88.3% | 81.5%
11 | COc1cc(C2C3=C(COC3=O)N(CCO)c3cc4c(cc32)OCCO4)cc(OC)c1O (stereo not given) | 41% | 39.8% | 60.3% | 47.4% | 37.2% | 39.8% | 25.5% | 15.5% | 29.7% | 23%
12 | CCN1C(=O)N(CC)C2C1NN=c1s/c(=C3\C(=O)N(C(C)C)c4ccccc43)c(=O)n12 (stereo not given) | 31.5% | 21.6% | 45.4% | 56.5% | 25.4% | 31.8% | -2.49% (active) | 9.92% (active) | 13.8% | 10.6%
13 | CN1C(=O)N(C)C2Nn3c(s/c(=C4\C(=O)N(CCc5ccccc5)c5ccccc54)c3=O)=NC21 (stereo not given) | 58% | 74.3% | 62.9% | 70.5% | 59.3% | 49.2% | 70.3% | 53.1% | 70.8% | 30.4%
14 | CCCc1c(C)c2sc(=O)[nH]c2[nH]c1=O | 98.8% | 107% | 94.8% | 110% | 106% | 99% | 112% | 124% | 106% | 109%
15 | COc1cc(C=C2C(=O)N(C)C(=O)N(C)C2=O)cc(CN2CCCCC2)c1O | 104% | 94% | 75.4% | 103% | 95.9% | 92.4% | 98.7% | 109% | 98.2% | 94.4%
16 | CN(CCc1ccccc1)C(=S)N(C(=O)c1ccc([N+](=O)[O-])cc1)c1ccc(Cl)cc1 | 95.1% | 89% | 76.8% | 76% | 106% | 85.5% | 93.4% | 39.6% | 43.1% | 25%
17 | Cc1cc2c(c(C)c1Cl)C(=O)/C(=C/c1ccco1)O2 | 83.4% | 96% | 78.3% | 93.9% | 92.2% | 93.7% | 104% | 95.6% | 97.3% | 69.7%
18 | Brc1ccc(Oc2ccc(Nc3ncnc4onc(-c5ccccc5)c34)cc2)cc1 | 105% | 94.8% | 73% | 110% | 105% | 91.8% | 82.4% | 97.3% | 94% | 94.2%
19 | COc1ccc(N2C(=O)CC(c3cc(OC)c(OC)c(OC)c3)C3C2=NC(=O)N3C)cc1 (stereo not given) | 102% | 102% | 89.9% | 103% | 106% | 95.1% | 102% | 109% | 114% | 126%
20 | COC(=O)c1ccc(NC(=O)CSc2nc3ccccc3c(=O)n2-c2ccccc2)cc1 | 117% | 104% | 86.4% | 103% | 103% | 91.5% | 96.7% | 92.8% | 88% | 88.9%
21 | COc1cc(/C(C#N)=C/c2nc3c(N4CCOCC4)nc(Cl)nc3n2C)cc(OC)c1OC | 35.2% | 14.9% | -1.84% (active) | 50.5% | 13.7% | 6.49% (active) | -28.1% (active) | 14.4% | 9.93% (active) | 27.9%
22 | COc1cc2nc(NC3CCCC3)nc(NC3CCN(C(C)C)CC3)c2cc1OC | 81.6% | 97.3% | 79.5% | 71.7% | 86.9% | 98.2% | 97.4% | 66.4% | 54.1% | -1.77% (active)
23 | CCOC(=O)c1sc(-c2ccc(OS(=O)(=O)c3ccccc3[N+](=O)[O-])c(C=O)c2)nc1C | 92.3% | 3.63% (active) | 57.1% | 85.5% | 101% | 38.8% | -84.6% (active) | 12.1% | 9.88% (active) | 9.06% (active)
24 | CCCCC1CCc2cccc3c(SCC(=O)N(C)c4ccc(Cl)cc4)cc[n+]1c23 (stereo not given) | 125% | 104% | 103% | 109% | 105% | 99.1% | 114% | 108% | 98.7% | 101%
25 | Fc1ccc(Oc2ccc(Nc3ncnc4onc(-c5ccccc5)c34)cc2)cc1 | 98.9% | 84.1% | 52.3% | 102% | 99.8% | 93.5% | 67% | 62.9% | 88.7% | 102%
26 | Cc1nc(Nc2cn[nH]c2C(=O)Nc2ccc(CN3CCN(C)CC3)cc2)c2ccsc2n1 | 106% | 75.4% | 59.6% | 114% | 92.8% | 61.5% | 66.7% | 40.5% | 45.8% | 5.46% (active)
27 | COc1ccc(-c2cn[nH]c2-c2ccc(OC)c(O)c2)cc1 | 84.9% | 91.3% | 85.1% | 88.6% | 92.2% | 75% | 59% | 71.9% | 67.4% | 33.7%
